From PubChem BioAssay (Tox21)
The source made the active and inactive calls. Unless noted, calls follow the shape of the dose curve; as a rule, active = well fitted curve in the direction sought with a large enough effect in the repeat runs; inconclusive = weak or mixed curves; inactive = no such curve, though single readings can be large; an effect the other way counts as inactive or inconclusive.

Columns and labels:
[1] = qHTS assay to identify small molecule antagonists of the thyroid receptor (TR) signaling pathway - cell viability counter screen (AID 743064); also: nearly all actives have a fitted effect of over 50% in size
Method in brief: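 Counter screen for cytotoxicity: compound plus T3 (1 nM final) on GH3.TRE-Luc cells, 23.5 h at 37 °C, then fluorescence viability readout with CellTiter-Fluor.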

[2] = qHTS assay to identify small molecule antagonists of the thyroid receptor (TR) signaling pathway (AID 743065); also: nearly all actives have a fitted effect of over 55% in size; also: potency is read from the fitted curve at half-maximal effect
Method in brief: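 GH3.TRE-Luc rat pituitary cells carrying two TR response elements driving luciferase were plated for 4 h, given compound plus 1 nM T3 (final), and incubated 23.5 h at 37 C. ONE-Glo luminescence measured reporter inhibition; CellTiter-Fluor fluorescence tracked cytotoxicity.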

[3] = tested on: thyroid hormone receptor (rat, GH3 cells); assay: qHTS assay to identify small molecule agonists of the thyroid receptor (TR) signaling pathway (AID 743066; calls by dose curve)
[4] = qHTS assay to identify small molecule antagonists of the estrogen receptor alpha (ER-alpha) signaling pathway - cell viability counter screen (AID 743074; calls by dose curve;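 also: HEK293 cells carrying ER-alpha-UAS-bla reporter stimulated with 17beta-estradiol; nearly all actives have a fitted effect of over 45% in size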)
[5] = target: Estrogen receptor (Homo sapiens) (UniProt P03372); assay: qHTS assay to identify small molecule agonists of the estrogen receptor alpha (ER-alpha) signaling pathway (AID 743075; calls by dose curve;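 also: HEK293 GripTite cells with ER-alpha and UAS-driven beta-lactamase reporter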)
[6] = qHTS assay to identify small molecule antagonists of the estrogen receptor alpha (ER-alpha) signaling pathway using the BG1 cell line (AID 743080; calls by dose curve;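 also: BG1 cells stimulated with 17beta-estradiol alongside compound; series mostly up to about 70 µM; nearly all actives have a fitted effect of over 25% in size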)
Method in brief: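 Seeding, 24 h rest, compound transfer from DMSO, 17beta-estradiol addition, 21.5 h incubation, CellTiter-Fluor (30 min, 37 C), then ONE-Glo (30 min, room temperature): this sequence was run on BG1-Luc-4E2 reporter cells.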

[7] = qHTS assay to identify small molecule antagonists of the estrogen receptor alpha (ER-alpha) signaling pathway using the BG1 cell line - cell viability counter screen (AID 743081);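 also: compound given together with 17beta-estradiol as the ER stimulus; series mostly up to about 70 µM; nearly all actives have a fitted effect of over 45% in size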
Aromatase (Homo sapiens) = Aromatase (Homo sapiens) (UniProt P11511); assay: qHTS assay to identify aromatase inhibitors (AID 743083); also: series mostly up to about 70 µM; nearly all actives have a fitted effect of over 55% in size
[8] = qHTS assay to identify aromatase inhibitors - cell viability counter screen (AID 743084);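 also: cells stimulated with testosterone during compound exposure; nearly all actives have a fitted effect of over 55% in size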
[9] = qHTS assay to identify small molecule that activate the aryl hydrocarbon receptor (AhR) signaling pathway - cell viability counter screen (AID 743086);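 also: HepG2 liver cells carrying the AhR DRE luciferase reporter; series mostly up to about 70 µM; nearly all actives have a fitted effect of over 45% in size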
Method in brief: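 HepG2-AhR-luc (HG2L7.5c1) cells, 4000/well, were preincubated 5 h at 37C, exposed to compound in qHTS format for 24 hr at 37C, then given CellTiter-Fluor for 30 min; viability was read as fluorescence in the reporter wells.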

[10] = qHTS assay to identify small molecule antagonists of the peroxisome proliferator-activated receptor gamma (PPARg) signaling pathway - cell viability counter screen (AID 743194); also: nearly all actives have a fitted effect of over 55% in size
Method in brief: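 PPARg-UAS-bla HEK293H cells were plated, rested 5 h at 37 C, then treated with compounds plus rosiglitazone (50 nM final) for 17 h at 37 C; viability was then read by CellTiter-Glo luminescence after 30 min at room temperature.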

[11] = qHTS assay for small molecule agonists of the antioxidant response element (ARE) signaling pathway - cell viability counter screen (AID 743203; calls by dose curve; also: nearly all actives have a fitted effect of over 55% in size)
Method in brief: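 ARE-bla HepG2 cells were plated, rested 5 h at 37C/5% CO2, then exposed to compounds in DMSO for 16 h. Viability was read as CellTiter-Glo luminescence after 30 min at room temperature, in the same wells as the ARE screen.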

[12] = qHTS assay for small molecule activators of the heat shock response signaling pathway - cell viability counter screen (AID 743209); also: nearly all actives have a fitted effect of over 50% in size
Method in brief: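 HSE-bla HeLa cells plated overnight, then exposed to Tox21 compounds (23 nL in DMSO) for 5 h at 37 C. After the bla reporter read, CellTiter-Glo was added in the same wells and luminescence read after 30 min at room temperature.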

[13] = qHTS assay for small molecule activators of the heat shock response signaling pathway (AID 743210; active = well fitted activation curve with a large enough effect in the signal ratio in the repeat runs, with a control signal flat, not every such curve was filed as active; inconclusive = weak or mixed curves; the % refers to the signal ratio;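 also: HeLa cells with beta-lactamase reporter driven by heat shock elements; series mostly up to about 63 µM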)
Method in brief: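 Reporter gene assay: HeLa cells stably bearing an HSE-bla construct, compound treatment 5 h at 37 C, LiveBLAzer substrate 2.5 h at RT, fluorescence intensity.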

[14] = target: Estrogen receptor (Homo sapiens) (UniProt P03372); assay: qHTS assay to identify small molecule antagonists of the estrogen receptor alpha (ER-alpha) signaling pathway (AID 743069; active = well fitted curve in the direction sought with a large enough effect in the signal ratio in the repeat runs, not every such curve was filed as active; inconclusive = weak or mixed curves, or effect the other way; inactive = no such curve, though single readings can be large or run the other way; the % refers to the signal ratio; also: potency is read from the fitted curve at half-maximal effect)
Method in brief: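 Estradiol-stimulated ER-alpha-UAS-bla HEK293 cells, 18 hr compound exposure at 37C. LiveBLAzer B/G substrate, 2 hr RT, fluorescence read.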

[15] = target: Aryl hydrocarbon receptor (Homo sapiens) (UniProt P35869); assay: qHTS assay to identify small molecule that activate the aryl hydrocarbon receptor (AhR) signaling pathway (AID 743085);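 also: HG2L7.5c1 human HepG2 liver cells with stably integrated DRE-driven firefly reporter; series mostly up to about 70 µM; nearly all actives have a fitted effect of over 15% in size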
Method in brief: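 Measured in HG2L7.5c1 cells: CellTiter-Fluor signal (30 min incubation, 37C) for viability, then luciferase luminescence (30 min, room temperature). Compound contact time was 24 h at 37C, following a 5 h pre-incubation.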

[16] = target: Peroxisome proliferator-activated receptor gamma (Homo sapiens) (UniProt P37231); assay: qHTS assay to identify small molecule agonists of the peroxisome proliferator-activated receptor gamma (PPARg) signaling pathway (AID 743094; active = well fitted activation curve with a large enough effect in the signal ratio in the repeat runs, not every such curve was filed as active; inconclusive = weak or mixed curves, or effect the other way; inactive = no such curve, though single readings can be large or run the other way; the % refers to the signal ratio)
Method in brief: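 GeneBLAzer PPARg UAS-bla HEK293H cells were plated, rested 5 h, then exposed to compounds for 17 h at 37C. Beta-lactamase activity was read by LiveBLAzer B/G FRET substrate fluorescence after 1 h at room temperature.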

[17] = qHTS assay for small molecule agonists of the antioxidant response element (ARE) signaling pathway (AID 743202; active = well fitted activation curve with a large enough effect in the signal ratio in the repeat runs, not every such curve was filed as active; inconclusive = weak or mixed curves, or effect the other way; inactive = no such curve, though single readings can be large or run the other way; the % refers to the signal ratio; also: potency is read from the fitted curve at half-maximal effect)
Method in brief: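 Compounds delivered in DMSO to ARE-bla HepG2 cells (2,000 cells/well, pre-incubated 5 h) and left 16 h at 37 C. LiveBLAzer B/G FRET substrate then added for 2 h at RT before fluorescence reading.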

[18] = target: Estrogen receptor (Homo sapiens) (UniProt P03372); assay: qHTS assay to identify small molecule agonists of the estrogen receptor alpha (ER-alpha) signaling pathway using the BG1 cell line (AID 743079); also: nearly all actives have a fitted effect of over 20% in size; also: potency is read from the fitted curve at half-maximal effect
[19] = target: Peroxisome proliferator-activated receptor gamma (Homo sapiens) (UniProt P37231); assay: qHTS assay to identify small molecule antagonists of the peroxisome proliferator-activated receptor gamma (PPARg) signaling pathway (AID 743191; calls by dose curve; also: series mostly up to about 63 µM; nearly all actives have a fitted effect of over 30% in size)
Method in brief: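 GeneBLAzer PPARg UAS-bla HEK293H cells carrying a UAS-driven beta-lactamase reporter were plated at 3000 cells/well, preincubated 5 h at 37C, then given compound for 17 h at 37C; LiveBLAzer B/G FRET substrate was read after 1 h at room temperature.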

Measured: Potency

Chain of Estrogen receptor (Homo sapiens) (P03372 whole entry, looked up): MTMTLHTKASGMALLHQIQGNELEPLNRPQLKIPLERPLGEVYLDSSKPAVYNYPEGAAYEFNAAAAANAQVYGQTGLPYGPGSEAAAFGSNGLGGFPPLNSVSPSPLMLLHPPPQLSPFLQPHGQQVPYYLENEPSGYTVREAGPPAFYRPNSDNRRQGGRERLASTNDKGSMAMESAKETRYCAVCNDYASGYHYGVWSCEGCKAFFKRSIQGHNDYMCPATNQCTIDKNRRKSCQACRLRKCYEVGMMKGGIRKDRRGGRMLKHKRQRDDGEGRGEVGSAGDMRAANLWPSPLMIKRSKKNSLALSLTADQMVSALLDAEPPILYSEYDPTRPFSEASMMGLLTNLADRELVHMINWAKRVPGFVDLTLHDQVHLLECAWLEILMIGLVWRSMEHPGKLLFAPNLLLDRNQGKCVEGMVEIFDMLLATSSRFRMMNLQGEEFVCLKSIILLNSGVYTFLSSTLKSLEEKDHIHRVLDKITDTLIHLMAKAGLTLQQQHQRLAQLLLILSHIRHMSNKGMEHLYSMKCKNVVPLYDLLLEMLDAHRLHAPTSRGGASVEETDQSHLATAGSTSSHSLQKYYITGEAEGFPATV
Chain of Aromatase (Homo sapiens) (P11511 whole entry, looked up): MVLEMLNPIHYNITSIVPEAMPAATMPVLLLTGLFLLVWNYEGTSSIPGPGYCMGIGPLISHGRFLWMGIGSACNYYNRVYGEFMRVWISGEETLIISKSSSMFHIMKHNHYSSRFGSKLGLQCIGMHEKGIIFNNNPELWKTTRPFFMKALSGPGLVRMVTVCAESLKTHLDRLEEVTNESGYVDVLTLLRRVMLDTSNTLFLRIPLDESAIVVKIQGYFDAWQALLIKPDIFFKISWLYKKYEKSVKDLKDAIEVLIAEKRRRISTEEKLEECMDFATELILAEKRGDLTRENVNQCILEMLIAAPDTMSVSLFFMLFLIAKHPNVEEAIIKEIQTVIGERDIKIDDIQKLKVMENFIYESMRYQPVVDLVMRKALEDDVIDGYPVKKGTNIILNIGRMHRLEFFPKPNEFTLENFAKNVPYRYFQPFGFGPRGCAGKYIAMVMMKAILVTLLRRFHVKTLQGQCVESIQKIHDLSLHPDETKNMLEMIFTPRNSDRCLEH
Chain of Aryl hydrocarbon receptor (Homo sapiens) (P35869 whole entry, looked up): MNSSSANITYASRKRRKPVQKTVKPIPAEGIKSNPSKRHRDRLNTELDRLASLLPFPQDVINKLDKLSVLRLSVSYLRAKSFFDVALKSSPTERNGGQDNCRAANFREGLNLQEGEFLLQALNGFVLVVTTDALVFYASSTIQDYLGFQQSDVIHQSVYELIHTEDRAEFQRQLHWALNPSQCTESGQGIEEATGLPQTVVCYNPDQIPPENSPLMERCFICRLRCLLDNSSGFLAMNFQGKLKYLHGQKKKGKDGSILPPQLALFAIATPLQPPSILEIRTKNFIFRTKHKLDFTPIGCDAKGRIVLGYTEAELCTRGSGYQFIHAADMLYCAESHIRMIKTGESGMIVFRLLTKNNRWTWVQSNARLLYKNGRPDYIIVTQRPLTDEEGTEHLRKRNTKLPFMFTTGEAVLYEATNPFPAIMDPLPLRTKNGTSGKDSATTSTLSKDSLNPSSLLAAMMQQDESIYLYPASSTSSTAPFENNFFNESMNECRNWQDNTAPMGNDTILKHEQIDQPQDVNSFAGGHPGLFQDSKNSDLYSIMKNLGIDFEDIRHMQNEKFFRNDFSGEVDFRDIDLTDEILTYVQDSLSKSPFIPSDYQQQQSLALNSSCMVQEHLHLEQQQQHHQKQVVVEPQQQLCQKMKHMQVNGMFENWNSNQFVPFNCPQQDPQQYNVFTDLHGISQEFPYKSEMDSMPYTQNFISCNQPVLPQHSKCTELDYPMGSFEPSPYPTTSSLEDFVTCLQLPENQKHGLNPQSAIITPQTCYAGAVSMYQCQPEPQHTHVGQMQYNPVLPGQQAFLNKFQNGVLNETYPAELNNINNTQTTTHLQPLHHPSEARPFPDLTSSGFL
Chain of Peroxisome proliferator-activated receptor gamma (Homo sapiens) (P37231 whole entry, looked up): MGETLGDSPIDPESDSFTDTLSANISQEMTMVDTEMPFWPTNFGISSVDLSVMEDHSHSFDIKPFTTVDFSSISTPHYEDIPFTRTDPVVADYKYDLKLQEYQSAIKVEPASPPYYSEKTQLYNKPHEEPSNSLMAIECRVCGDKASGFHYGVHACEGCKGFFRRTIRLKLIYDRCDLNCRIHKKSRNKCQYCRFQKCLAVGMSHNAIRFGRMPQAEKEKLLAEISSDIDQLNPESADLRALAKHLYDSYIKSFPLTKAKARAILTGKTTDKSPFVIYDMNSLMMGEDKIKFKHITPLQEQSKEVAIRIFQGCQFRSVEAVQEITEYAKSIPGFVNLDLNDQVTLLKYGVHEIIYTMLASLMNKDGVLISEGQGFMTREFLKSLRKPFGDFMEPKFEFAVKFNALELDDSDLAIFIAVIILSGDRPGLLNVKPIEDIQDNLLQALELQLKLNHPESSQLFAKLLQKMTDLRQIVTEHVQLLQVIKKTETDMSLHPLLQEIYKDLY

CCCCCCCCCC=O
not listed: [14] | [15] | [16] | [17] | [18] | [19]
inactive: all other assays above

CC(CN)CCCN (stereo unspecified)
not listed: [18] | [19]
inactive: all other assays above

Cc1cccc(C(C)(C)C)c1O
not listed: [10] | [14] | [15] | [19]
inactive: all other assays above

CC(C)NCC(O)COc1ccc(CC(N)=O)cc1 (stereo unspecified)
not listed: Aromatase (Homo sapiens)
inactive: all other assays above

CCCc1ccccc1
not listed: [15] | [16] | [17]
inactive: all other assays above

NC1CCN(c2nc3c(cc2F)c(=O)c(C(=O)O)cn3-c2ccc(F)cc2F)C1 (stereo unspecified)
active: [2] 23.7 µM | [17] 26.6 µM
not listed: [7] | [13] | [14] | [16] | [19]
inactive: all other assays above

CCCCCCc1ccc(N)cc1
active: [2] 30.6 µM | [14] 15.5 µM [inconclusive] | [18] 21.7 µM
not listed: [6] | Aromatase (Homo sapiens) | [11] | [16] | [17] | [19]
inactive: all other assays above

CCOC(=O)C1=C(C)NC(C)=C(C(=O)OC)C1c1cccc([N+](=O)[O-])c1 (stereo unspecified)
not listed: [15] | [18] | [19]
inactive: all other assays above

O=C(NN1CCCC1)NS(=O)(=O)c1ccc(Cl)cc1
not listed: [7] | [10]
inactive: all other assays above

SC1CCCC1
not listed: [15] | [18]
inactive: all other assays above

CC(=O)/C=C/C1C(C)=CCCC1(C)C (stereo unspecified)
not listed: [18] | [19]
inactive: all other assays above

CN(c1nccc(=O)[nH]1)C1CCN(c2nc3ccccc3n2Cc2ccc(F)cc2)CC1
not listed: [14] | [17] | [18] | [19]
inactive: all other assays above

ClC(Cl)(Cl)c1ccc(C(Cl)(Cl)Cl)cc1
not listed: Aromatase (Homo sapiens) | [15] | [19]
inactive: all other assays above

Nc1cnn([C@@H]2O[C@H](CO)[C@@H](O)[C@H]2O)c(=O)n1
not listed: [8] | [10] | [14] | [15] | [16] | [19]
inactive: all other assays above
